Binding signal data for 15 molecules are collected here from publication PMC12864922, “TDP-43 directly inhibits mRNA accumulation in neurites through modulation of mRNA stability”.

In all, about 9,900 sequences were measured (“r (bound/input frequency ratio)”: median about 0.7, highest 2% from about 6.5 on). The entries come from a sample that favours the highest values as a whole.

First the molecules themselves.
B1: ENSMUSG00000029636.13|Wasf3 (ssRNA)
RNA: GGGAGUUCUACAGUCCGACGAUCGCUUCGAUAUCCGCAUGCUAGUUUGAUGAGAAUGACUGGUCUGACUGAGGCACAAGGGCCAGGCGACCAGUGGACAGCCAGGGCCCCAUAUGCAAGUGUGUUAGGAGCUCCUGUGCUCUCUGCACCCUCACAGUGGUAUUUCCCUGUAGCUUUAGUCCCUUUUGUAUUAACAGUGUGAUUUGCUUCUGCACAUCCUUCUGGAUUUGUUGAGUAUUUACUGUGUAAUACUUAAGUGCCACAGAACACAGCACACCGUGCUGCACACCAGGAAACUCGCAGUCUCUUGCGGUCGCACUAGUGUGGAAUUCUCGGGUGUCAAGG
B2: ENSMUSG00000061578.1299|Ksr2 (ssRNA)
RNA: GGGAGUUCUACAGUCCGACGAUCGCUUCGAUAUCCGCAUGCUACGUGUUGCUGGGUCCCAGGGGAUUGGCUGUAGUUAAUUAAAAGCACCUGUCUCUGUCAUCUCUGCACCCAACUGAAUCUCCCACCCUCAAGUGUACCUCUCAGGAUAUCCCCAGGCACACGAAGAUGGAAUGGAAAGCCAGUGGGUAUCUCCCACCCACUUAGAUGCUGAUGGCCUGGGACUAUAAACAGGGACAGUUGGGUCUCCUAAGGAAUAGCUUCCAGGUCCAGGAUGCUGGCAUCUCCCAGAGAGAACUCCAUCCUCUUGCGGUCGCACUAGUGUGGAAUUCUCGGGUGUCAAGG
B3: ENSMUSG00000090935.112|Synj2bp (ssRNA)
RNA: GGGAGUUCUACAGUCCGACGAUCGCUUCGAUAUCCGCAUGCUAGUUCCUGUAGCUAUGGUGCUGCUACCAGUGUUUGCCCUCACCAUGGUAGCAGUUUGGGCCUUCGUGAGAUACCGAAAGCAGCUUUGAAAUGCUUGCUGUCUUCCAGUGUGUCCAAUGAACUCUCUCUCUCACUCACCAUCUCUGACAUCCUCCCAUAUUCUUUCUCCUCCACAUAGCCAAUACAAGAUUUAAAGUGACUGCUUAUCACCCAAAACCCUGCUAUUCAAAAUCUCCUAUUCUAAUGGAAGAGUACAGGGGUUCUCUUGCGGUCGCACUAGUGUGGAAUUCUCGGGUGUCAAGG
B4: ENSMUSG00000034801.219|Sos2|230:238 (ssRNA)
RNA: GGGAGUUCUACAGUCCGACGAUCGCUUCGAUAUCCGCAUGCUAUCUGCUAUUUGACUAAUUUGUAAGUCUGGAACAAAAGUGUCUUAUGGCAUAAGAACCAACUGCCAUUGUCAAACCUAUUAACUGUCUUUAAUCUCGUGUUAACUGAAAUUUUUGAAAAGUUUUUCCAGAUUAGUAAUAUUUAAACAGAAAAUACUUUAAAAAGCUUUAUUAAAUUUUUUAAUCAGGAUAAAGCUUUGCCAUUUGGAUACUAUCAUUCAAAGUGAUCAAGCAUACAUACUUAUGCUGAUAGUGCAGUAGCACUCUUGCGGUCGCACUAGUGUGGAAUUCUCGGGUGUCAAGG
B5: ENSMUSG00000028439.106|Fam219a|156:160 (ssRNA)
RNA: GGGAGUUCUACAGUCCGACGAUCGCUUCGAUAUCCGCAUGCUACCCUCAUCUCCAGAUGGGAAGCCUGGCAGCGCUGUCCAAAGGGAUACUGUCUCUCCAUUAGAUAACUCCUUCCACUGUCUCCCUCCCCCGCUUUCUUACUUUCUGAGGGUUGGGAAGGUAAGAUGGGCCUUAGAGAGAAGCCAGGUUUGGGGAUGCAUACACCUGUUCUCACCGGUCUCUAACCAGUGCAUCUGUCUCUCUGCCUCAUCCCCACACCGCCCUGCCACCCCCAGUCUUCUGUCUAUUGGUUCCAGGCUGGACUCUUGCGGUCGCACUAGUGUGGAAUUCUCGGGUGUCAAGG
B6: ENSMUSG00000061578.55|Ksr2 (ssRNA)
RNA: GGGAGUUCUACAGUCCGACGAUCGCUUCGAUAUCCGCAUGCUACACGCUGGACCAGUGUGUGCGCAUGUGUCUACACAUGGACAGGGCCAACUGCUAUCCUUCUGCCUGGACGAGCCAGCUGUGGAGUGUCCCAGCUGUGCUAUCCUGGAACACAGAACCAGGAUGGAACCAGAAACAAUACACCUGCUCCGUUGUCAAGGCUUCUAGGCCAAGGUCAGGGUAGGGAGGUGGGGUGGGUUAAACUUGCAAACAUCUGAUUUUAGAGGUCCCAUUCCAAGAUGGAAGUCACCGGUUGCCGCUGACUCUUGCGGUCGCACUAGUGUGGAAUUCUCGGGUGUCAAGG
B7: ENSMUSG00000031028.274|Tub (ssRNA)
RNA: GGGAGUUCUACAGUCCGACGAUCGCUUCGAUAUCCGCAUGCUAAAAAAGUAGAGUCAUGUAGAGUCAUGCUUUGAAUAUGUGGGUCAUGCUUUAGAUAUGAAGAGGCUAUGCAGGUAAGGAGGCUGGAUUGAUGUAAAUGGAAGUAGUACUUUAAGAAAGCUCUAGAUUUCCCAGGUUGGACACUCGACGAAAGGCACACCUGCUGCAGCAGGUUCUGACACACCUGAGCCAUACAUUGCCAUCAGAGAACCCUCAGCGAGGUAGCCUUUGUUUACAGUCUAGUUUCUAGAGGGCAGUAGGACCUCUUGCGGUCGCACUAGUGUGGAAUUCUCGGGUGUCAAGG
B8: ENSMUSG00000031028.129|Tub|126:130;202:207 (ssRNA)
RNA: GGGAGUUCUACAGUCCGACGAUCGCUUCGAUAUCCGCAUGCUACCAAAUAUCUGAGUGGAUGGGGAUGAUAGGAGUCAUCCAGUAGACUCCCUACAUCAGGGCUCUCAGCAGCCCCAGCACAACACCUAUGACACACACACAGGAUCUAGGUCACCAUUCAAGUAAUGCAUACCUUCAGGAAGAAUGUCCUCUCUGGGAAGACUCAGCUCCCAUUAUUGCCAGCAUGCCAUGAUCAGUGAGGGCACACACCCAUGCUUAGGGGGAUGGCGCAGGGUGAGGGGAGCAGAGGAUAUUUUAGGGCCCUCUUGCGGUCGCACUAGUGUGGAAUUCUCGGGUGUCAAGG
B9: ENSMUSG00000004113.208|Cacna1b|46:50;236:240 (ssRNA)
RNA: GGGAGUUCUACAGUCCGACGAUCGCUUCGAUAUCCGCAUGCUACAUCGGGUGGAUUGGGUGGGAGCUGCUCAGAGCAGCACGGGGGCUACACACUUAGGGACAUUGACAGUGUCCAUCAGCAUGUCAGAGAAGCAGCUGUAGUGCCCGUGUUUCUCCCUGAGUCAUGGGUUCUGAAGAAGCCAGAGCGGCACAAUGCGUGCUUGCAUGAGGCACUUUCAGCCUUUUUAAAUCUGACUCUCAGGGAUGGGAUGCCUGCCAAGUAGGGUGUAAUCUCUGUACACAUUUUAAAACAACAACAACAACUCUUGCGGUCGCACUAGUGUGGAAUUCUCGGGUGUCAAGG
B10: ENSMUSG00000022095.101|Fam160b2 (ssRNA)
RNA: GGGAGUUCUACAGUCCGACGAUCGCUUCGAUAUCCGCAUGCUAUGCUCUACCCUCCUGGAGGCUGUUGCAAAAUUCCCAACUGCCUCCUGGCAGAGGCCCAAAGUAUGCUCUGCGCCCAGGCGGGGGCAGCUGCUAACAAGAGCCCUGGCGCAGCUGCAGCCAGGGCAGGCGAGAGCCUUGGAGCUGGGUGCCAGGCUCCAGCUCCAGCUCCAGCUGGUUCCUCUCUGGCGCCUUCUGAACCCGUCUCAGCAAGUCCGAAACACCUGGGCAGAGAGGUCAUUGACCAGGGAUGGGGGCCCUUGCUCUUGCGGUCGCACUAGUGUGGAAUUCUCGGGUGUCAAGG
B11: ENSMUSG00000028439.158|Fam219a (ssRNA)
RNA: GGGAGUUCUACAGUCCGACGAUCGCUUCGAUAUCCGCAUGCUAAAAGUCCAGGAGCCAGGCUUCCAGAAAGGCUCUUCAAGAGCAAGCUUAAGGAAAUACAGUGAGCCAAGUGGCUGUAUGAUAUGGUAUGGUAUGGUAUGGUAUGGUAUGGUAUGGUAUGCACAUGUGUGUGCAUGUGUGUGUGCCUGUGUGUGUGCGUGUGCGUGUGUGUAUGUGUGUGCGUGUGUGUGUGUGUGUGUUGUACCCGAGUGUGUGUUGAGCCUAUCUGUCCAGGGAACCAGAUUGGUGUCCGAGAUGAGGAACUCUUGCGGUCGCACUAGUGUGGAAUUCUCGGGUGUCAAGG
B12: ENSMUSG00000028439.159|Fam219a (ssRNA)
RNA: GGGAGUUCUACAGUCCGACGAUCGCUUCGAUAUCCGCAUGCUACAGGAGCCAGGCUUCCAGAAAGGCUCUUCAAGAGCAAGCUUAAGGAAAUACAGUGAGCCAAGUGGCUGUAUGAUAUGGUAUGGUAUGGUAUGGUAUGGUAUGGUAUGGUAUGCACAUGUGUGUGCAUGUGUGUGUGCCUGUGUGUGUGCGUGUGCGUGUGUGUAUGUGUGUGCGUGUGUGUGUGUGUGUGUUGUACCCGAGUGUGUGUUGAGCCUAUCUGUCCAGGGAACCAGAUUGGUGUCCGAGAUGAGGAAAUGGCUCUCUUGCGGUCGCACUAGUGUGGAAUUCUCGGGUGUCAAGG
B13: ENSMUSG00000028439.160|Fam219a (ssRNA)
RNA: GGGAGUUCUACAGUCCGACGAUCGCUUCGAUAUCCGCAUGCUACCAGGCUUCCAGAAAGGCUCUUCAAGAGCAAGCUUAAGGAAAUACAGUGAGCCAAGUGGCUGUAUGAUAUGGUAUGGUAUGGUAUGGUAUGGUAUGGUAUGGUAUGCACAUGUGUGUGCAUGUGUGUGUGCCUGUGUGUGUGCGUGUGCGUGUGUGUAUGUGUGUGCGUGUGUGUGUGUGUGUGUUGUACCCGAGUGUGUGUUGAGCCUAUCUGUCCAGGGAACCAGAUUGGUGUCCGAGAUGAGGAAAUGGCUGUGGCCCUCUUGCGGUCGCACUAGUGUGGAAUUCUCGGGUGUCAAGG
B14: ENSMUSG00000028439.161|Fam219a (ssRNA)
RNA: GGGAGUUCUACAGUCCGACGAUCGCUUCGAUAUCCGCAUGCUAUUCCAGAAAGGCUCUUCAAGAGCAAGCUUAAGGAAAUACAGUGAGCCAAGUGGCUGUAUGAUAUGGUAUGGUAUGGUAUGGUAUGGUAUGGUAUGGUAUGCACAUGUGUGUGCAUGUGUGUGUGCCUGUGUGUGUGCGUGUGCGUGUGUGUAUGUGUGUGCGUGUGUGUGUGUGUGUGUUGUACCCGAGUGUGUGUUGAGCCUAUCUGUCCAGGGAACCAGAUUGGUGUCCGAGAUGAGGAAAUGGCUGUGGCCUGGGAACUCUUGCGGUCGCACUAGUGUGGAAUUCUCGGGUGUCAAGG
B15: ENSMUSG00000028439.162|Fam219a (ssRNA)
RNA: GGGAGUUCUACAGUCCGACGAUCGCUUCGAUAUCCGCAUGCUAAAAGGCUCUUCAAGAGCAAGCUUAAGGAAAUACAGUGAGCCAAGUGGCUGUAUGAUAUGGUAUGGUAUGGUAUGGUAUGGUAUGGUAUGGUAUGCACAUGUGUGUGCAUGUGUGUGUGCCUGUGUGUGUGCGUGUGCGUGUGUGUAUGUGUGUGCGUGUGUGUGUGUGUGUGUUGUACCCGAGUGUGUGUUGAGCCUAUCUGUCCAGGGAACCAGAUUGGUGUCCGAGAUGAGGAAAUGGCUGUGGCCUGGGAAAUCAGUCUCUUGCGGUCGCACUAGUGUGGAAUUCUCGGGUGUCAAGG

Sequence of TDP-43 (Q13148 whole entry): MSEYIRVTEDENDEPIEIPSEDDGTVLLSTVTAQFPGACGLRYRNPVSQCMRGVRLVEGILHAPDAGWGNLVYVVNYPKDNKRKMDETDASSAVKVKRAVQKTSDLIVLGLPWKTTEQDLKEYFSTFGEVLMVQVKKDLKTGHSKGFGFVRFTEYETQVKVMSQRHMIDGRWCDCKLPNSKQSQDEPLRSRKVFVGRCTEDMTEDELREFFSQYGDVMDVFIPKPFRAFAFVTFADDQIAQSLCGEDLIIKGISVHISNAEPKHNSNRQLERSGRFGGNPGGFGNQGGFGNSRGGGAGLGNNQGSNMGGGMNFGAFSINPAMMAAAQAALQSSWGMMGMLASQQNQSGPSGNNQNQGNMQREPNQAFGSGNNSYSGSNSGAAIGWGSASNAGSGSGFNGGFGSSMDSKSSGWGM

For this experiment, the target named is TDP-43 (Homo sapiens, UniProt Q13148 1-414). As to the kind of experiment: RNA Bind-n-Seq with designed 260-mer pool; 25 mM Tris-HCl, 150 mM KCl, 3 mM MgCl2, BSA (printed 500 mg/mL), 20 units/mL SUPERase IN; pH not stated; 500 nM RNA pool, 1 h, 4 C; TDP-43 5, 50, 500 nM; high values mean tight binding. The conditions noted are these: protein: recombinant; tags: SBP (GST cleaved off with PreScission; pGEX-GST-SBP). The procedure, abridged:
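Recombinant SBP-tagged TDP-43 at 5, 50 or 500 nM was captured on streptavidin beads, then incubated 1 h at 4 °C with 500 nM of an in vitro-transcribed 260-nt 3′ UTR oligo pool in 25 mM Tris-HCl, 150 mM KCl, 3 mM MgCl2, BSA and SUPERase IN. Bound RNA was washed, eluted with biotin, reverse transcribed, PCR-amplified and sequenced. Binding is R, each oligo's mapped-read-normalized abundance in the bound sample divided by its abundance in input. Duplicates used two independent protein batches.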
In the case of B1, the binding signal is 0.391 R (bound/input frequency ratio). For B2, the binding signal is 0.299 R (bound/input frequency ratio).

Consider B3, for which the binding signal was 2.02 R (bound/input frequency ratio).

B4: the binding signal is 0.0202 R (bound/input frequency ratio). B5: the binding signal is 0.353 R (bound/input frequency ratio). The figure for B6 is 0.378 R (bound/input frequency ratio); for B7 it is 0.687 R (bound/input frequency ratio). B8: the binding signal is 0.668 R (bound/input frequency ratio).

For the molecule B9, the binding signal was 0.881 R (bound/input frequency ratio).

As for B10, the binding signal is 0.743 R (bound/input frequency ratio). B11: the binding signal is 6.13 R (bound/input frequency ratio). Consider B12, for which the binding signal is 7.39 R (bound/input frequency ratio).

Take B13: the binding signal was 6.51 R (bound/input frequency ratio). For B14, the binding signal was 8.09 R (bound/input frequency ratio).

Turning to B15, the binding signal is 8.11 R (bound/input frequency ratio).
